Experiment in all cases: PBM; 200 nM protein, PBS
What all share (conditions): dsDNA, one strand shown

Test [1] deals with NKX2-5 (Homo sapiens, UniProt P52952 125-210, R139K).
For test [2], the target named is T1, SIX6 (Homo sapiens, UniProt O95475 114-200, L167I).
T1 sequence: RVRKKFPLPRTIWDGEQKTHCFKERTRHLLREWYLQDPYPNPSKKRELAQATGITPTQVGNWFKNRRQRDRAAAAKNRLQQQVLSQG

The target of test [3] is T2, SIX6 (Homo sapiens, UniProt O95475 114-200, L143V).
T2 sequence: T1 sequence with L30V, I54L

Test [4] concerns the target T3, SIX6 (Homo sapiens, UniProt O95475 114-200, H141N).
T3 sequence: T1 sequence with H28N, I54L

Test [5] addresses T4, SIX6 (Homo sapiens, UniProt O95475 114-200, T165P).
T4 sequence: T1 sequence with T52P, I54L

The target of test [6] is T5, SIX6 (Homo sapiens, UniProt O95475 114-200, L167M).
T5 sequence: T1 sequence with I54M

The target of test [7] is T6, SIX6 (Homo sapiens, UniProt O95475 114-200, L143M).
T6 sequence: T1 sequence with L30M, I54L

In test [8] the target is T7, SIX6 (Homo sapiens, UniProt O95475 114-200, L143I).
T7 sequence: T1 sequence with L30I, I54L

Test [9] deals with T8, SIX6 (Homo sapiens, UniProt O95475 114-200, T165G).
T8 sequence: T1 sequence with T52G, I54L

Test [10] has as its target HOXA2 (Homo sapiens, UniProt O43364 129-215, R185T).
Test [11] concerns the target T9, SIX6 (Homo sapiens, UniProt O95475 114-200, T139Q).
T9 sequence: T1 sequence with T26Q, I54L

Test [12] has as its target ALX3 (Homo sapiens, UniProt O95076 139-225, N203Q).
Test [13] addresses T10, SIX6 (Homo sapiens, UniProt O95475 114-200, T165A).
T10 sequence: T1 sequence with T52A, I54L

Test [14] concerns the target HOXA2 (Homo sapiens, UniProt O43364 129-215, R185K).
The target in test [15] is T11, SIX6 (Homo sapiens, UniProt O95475 114-200, L167V).
T11 sequence: T1 sequence with I54V

The target of test [16] is ALX3 (Homo sapiens, UniProt O95076 139-225).
Test [17] addresses T12, SIX6 (Homo sapiens, UniProt O95475 114-200).
T12 sequence: T1 sequence with I54L

The target in test [18] is ALX3 (Homo sapiens, UniProt O95076 139-225, L168Q).
Test [19] addresses T13, SIX6 (Homo sapiens, UniProt O95475 114-200, T165I).
T13 sequence: T1 sequence with T52I, I54L

The target in test [20] is ALX3 (Homo sapiens, UniProt O95076 139-225, L168V).
Test [21] has as its target HOXA2 (Homo sapiens, UniProt O43364 129-215, Y150S).
The target of test [22] is ALX3 (Homo sapiens, UniProt O95076 139-225, N203S).
Test [23] deals with HOXA2 (Homo sapiens, UniProt O43364 129-215).
The target of test [24] is NKX2-5 (Homo sapiens, UniProt P52952 125-210).
Test [25] has as its target MSX2 (Homo sapiens, UniProt P35548 130-214, R199I).
Test [26] addresses HOXD13 (Homo sapiens, UniProt P35453 263-343, T313R).
For test [27], the target named is HOXD13 (Homo sapiens, UniProt P35453 263-343).
Test [28] deals with MSX2 (Homo sapiens, UniProt P35548 130-214).
In test [29] the target is VAX1 (Homo sapiens, UniProt Q5SQQ9 86-172).
Test [30] deals with HOXD13 (Homo sapiens, UniProt P35453 263-343, T313A).
The target of test [31] is MSX2 (Homo sapiens, UniProt P35548 130-214, F161Y).
In test [32] the target is VAX1 (Homo sapiens, UniProt Q5SQQ9 86-172, T142I).
Test [33] concerns the target VAX1 (Homo sapiens, UniProt Q5SQQ9 86-172, K157R).

Numbering of substitutions follows the chain as printed.

Sequence of HOXA2 (Homo sapiens, UniProt O43364 129-215, R185T) (O43364 129-215 R185T): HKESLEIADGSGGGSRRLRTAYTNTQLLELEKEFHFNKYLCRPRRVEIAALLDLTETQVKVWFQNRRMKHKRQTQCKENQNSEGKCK
Sequence of NKX2-5 (Homo sapiens, UniProt P52952 125-210, R139K) (P52952 125-210 R139K): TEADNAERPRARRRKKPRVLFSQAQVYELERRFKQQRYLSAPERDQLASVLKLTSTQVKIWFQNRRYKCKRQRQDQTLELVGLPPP
Sequence of HOXA2 (Homo sapiens, UniProt O43364 129-215, Y150S) (O43364 129-215 Y150S): as the sequence (O43364 129-215 R185T) above, with Y22S, T57R counted along it
Sequence of HOXA2 (Homo sapiens, UniProt O43364 129-215) (O43364 129-215): as the sequence (O43364 129-215 R185T) above, with T57R counted along it
Sequence of HOXA2 (Homo sapiens, UniProt O43364 129-215, R185K) (O43364 129-215 R185K): as the sequence (O43364 129-215 R185T) above, with T57K counted along it
Sequence of NKX2-5 (Homo sapiens, UniProt P52952 125-210) (P52952 125-210): as the sequence (P52952 125-210 R139K) above, with K15R counted along it
Sequence of MSX2 (Homo sapiens, UniProt P35548 130-214) (P35548 130-214): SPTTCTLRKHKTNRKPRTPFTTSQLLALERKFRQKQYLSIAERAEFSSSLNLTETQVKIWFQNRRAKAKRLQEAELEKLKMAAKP
Sequence of HOXD13 (Homo sapiens, UniProt P35453 263-343) (P35453 263-343): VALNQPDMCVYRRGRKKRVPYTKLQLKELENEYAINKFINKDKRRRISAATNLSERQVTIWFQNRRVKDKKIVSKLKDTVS
Sequence of HOXD13 (Homo sapiens, UniProt P35453 263-343, T313R) (P35453 263-343 T313R): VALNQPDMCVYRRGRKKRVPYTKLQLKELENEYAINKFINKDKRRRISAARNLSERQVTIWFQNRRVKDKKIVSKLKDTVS
Sequence of ALX3 (Homo sapiens, UniProt O95076 139-225, L168Q) (O95076 139-225 L168Q): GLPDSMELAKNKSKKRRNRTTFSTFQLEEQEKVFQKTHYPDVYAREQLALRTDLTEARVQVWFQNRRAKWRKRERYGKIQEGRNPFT
Sequence of ALX3 (Homo sapiens, UniProt O95076 139-225, N203S) (O95076 139-225 N203S): as the sequence (O95076 139-225 L168Q) above, with Q30L, N65S counted along it
Sequence of MSX2 (Homo sapiens, UniProt P35548 130-214, R199I) (P35548 130-214 R199I): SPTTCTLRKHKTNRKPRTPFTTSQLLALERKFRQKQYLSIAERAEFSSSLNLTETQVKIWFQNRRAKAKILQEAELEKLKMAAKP
Sequence of ALX3 (Homo sapiens, UniProt O95076 139-225) (O95076 139-225): as the sequence (O95076 139-225 L168Q) above, with Q30L counted along it
Sequence of ALX3 (Homo sapiens, UniProt O95076 139-225, N203Q) (O95076 139-225 N203Q): as the sequence (O95076 139-225 L168Q) above, with Q30L, N65Q counted along it
Sequence of HOXD13 (Homo sapiens, UniProt P35453 263-343, T313A) (P35453 263-343 T313A): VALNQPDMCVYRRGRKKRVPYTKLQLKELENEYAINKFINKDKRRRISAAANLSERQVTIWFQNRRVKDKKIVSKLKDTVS
Sequence of VAX1 (Homo sapiens, UniProt Q5SQQ9 86-172, K157R) (Q5SQQ9 86-172 K157R): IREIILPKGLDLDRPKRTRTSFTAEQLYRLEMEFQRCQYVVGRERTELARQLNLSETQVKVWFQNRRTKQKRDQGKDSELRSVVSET
Sequence of ALX3 (Homo sapiens, UniProt O95076 139-225, L168V) (O95076 139-225 L168V): as the sequence (O95076 139-225 L168Q) above, with Q30V counted along it
Sequence of MSX2 (Homo sapiens, UniProt P35548 130-214, F161Y) (P35548 130-214 F161Y): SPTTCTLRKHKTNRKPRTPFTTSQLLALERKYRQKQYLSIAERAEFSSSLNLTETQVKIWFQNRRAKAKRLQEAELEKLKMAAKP
Sequence of VAX1 (Homo sapiens, UniProt Q5SQQ9 86-172, T142I) (Q5SQQ9 86-172 T142I): as the sequence (Q5SQQ9 86-172 K157R) above, with T57I, R72K counted along it
Sequence of VAX1 (Homo sapiens, UniProt Q5SQQ9 86-172) (Q5SQQ9 86-172): as the sequence (Q5SQQ9 86-172 K157R) above, with R72K counted along it

CAGCGGCC: the binding signal is 8.81 upbm affinity estimate (log intensity, higher = more binding, comparable within an allelic series) in test [1]; 8.85 upbm affinity estimate (log intensity, higher = more binding, comparable within an allelic series) in test [2]; 8.77 upbm affinity estimate (log intensity, higher = more binding, comparable within an allelic series) in test [3]; 8.79 upbm affinity estimate (log intensity, higher = more binding, comparable within an allelic series) in test [4]; 8.97 upbm affinity estimate (log intensity, higher = more binding, comparable within an allelic series) in [5]; 8.8 upbm affinity estimate (log intensity, higher = more binding, comparable within an allelic series) in test [6]. The binding signal is 8.83 upbm affinity estimate (log intensity, higher = more binding, comparable within an allelic series) in test [7]; 8.89 upbm affinity estimate (log intensity, higher = more binding, comparable within an allelic series) in test [8]; 8.88 upbm affinity estimate (log intensity, higher = more binding, comparable within an allelic series) in [9]; 7.12 upbm affinity estimate (log intensity, higher = more binding, comparable within an allelic series) in test [10]; 8.81 upbm affinity estimate (log intensity, higher = more binding, comparable within an allelic series) in test [11]; 7.77 upbm affinity estimate (log intensity, higher = more binding, comparable within an allelic series) in test [12]. The binding signal in [13] is 8.75 upbm affinity estimate (log intensity, higher = more binding, comparable within an allelic series); in test [14], 10.2 upbm affinity estimate (log intensity, higher = more binding, comparable within an allelic series); in [15] it was 8.83 upbm affinity estimate (log intensity, higher = more binding, comparable within an allelic series); in test [16] it was 7.75 upbm affinity estimate (log intensity, higher = more binding, comparable within an allelic series); in test [17], 8.8 upbm affinity estimate (log intensity, higher = more binding, comparable within an allelic series); in test [18], 7.78 upbm affinity estimate (log intensity, higher = more binding, comparable within an allelic series). Besides, the binding signal in test [19] is 8.74 upbm affinity estimate (log intensity, higher = more binding, comparable within an allelic series); in test [20], 7.74 upbm affinity estimate (log intensity, higher = more binding, comparable within an allelic series); in [21], 10.4 upbm affinity estimate (log intensity, higher = more binding, comparable within an allelic series); in [22], 7.77 upbm affinity estimate (log intensity, higher = more binding, comparable within an allelic series); in test [23] it was 7.19 upbm affinity estimate (log intensity, higher = more binding, comparable within an allelic series); in [24] it was 8.82 upbm affinity estimate (log intensity, higher = more binding, comparable within an allelic series).
For the sequence CCCTGGCC, the binding signal was 8.8 upbm affinity estimate (log intensity, higher = more binding, comparable within an allelic series) in [1]; 6.94 upbm affinity estimate (log intensity, higher = more binding, comparable within an allelic series) in test [10]; 9.39 upbm affinity estimate (log intensity, higher = more binding, comparable within an allelic series) in test [25]; 9.22 upbm affinity estimate (log intensity, higher = more binding, comparable within an allelic series) in [26]; 10.1 upbm affinity estimate (log intensity, higher = more binding, comparable within an allelic series) in [14]; 9.28 upbm affinity estimate (log intensity, higher = more binding, comparable within an allelic series) in [27]. Also, the binding signal is 9.37 upbm affinity estimate (log intensity, higher = more binding, comparable within an allelic series) in [28]; 6.64 upbm affinity estimate (log intensity, higher = more binding, comparable within an allelic series) in test [29]; 9.38 upbm affinity estimate (log intensity, higher = more binding, comparable within an allelic series) in test [30]; 9.41 upbm affinity estimate (log intensity, higher = more binding, comparable within an allelic series) in [31]; 6.9 upbm affinity estimate (log intensity, higher = more binding, comparable within an allelic series) in test [32]; 10.4 upbm affinity estimate (log intensity, higher = more binding, comparable within an allelic series) in [21]. Also, the binding signal in [23] is 6.83 upbm affinity estimate (log intensity, higher = more binding, comparable within an allelic series); in [33], 6.7 upbm affinity estimate (log intensity, higher = more binding, comparable within an allelic series); in [24], 8.75 upbm affinity estimate (log intensity, higher = more binding, comparable within an allelic series).

Values taken from PMC11006913.
